Measured values as given in PubChem BioAssay (NCATS).
Inconclusive results are not listed. Entries that show only a call come without a potency. Calls of active or inactive are those of the source. Calls follow the shape of the full dose curve.

Experiment: S16 Schwann cell PMP22 intronic element beta-lactamase assay (AID 624044); also: nearly all actives have a fitted effect of over 15% in size
Conditions: S16 rat Schwann cells, PMP22 element beta-lactamase FRET, 24 h; ratio activity, negative = inhibition: at 38.3 µM (top of the series)
Outline: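 Rat S16 Schwann cells with beta-Lac driven by a PMP22 intronic element, compound-treated 24 h at 37 °C. LiveBLAzer FRET B/G read: 460 nm normalized to potassium clavulanate vs DMSO; 535 nm FRET as viability; concentration-effect curves classified.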
Potency is read from the fitted curve at half-maximal effect.

Structure (SMILES) | Potency
CCCCCCCCCCCCCCCC(=O)OC[C@H](O)[C@H]1OC[C@@H](O)[C@@H]1O | inactive
CCCCC(=O)OCC(=O)[C@]1(O)Cc2c(O)c3c(c(O)c2[C@H](OC2CC(NC(=O)C(F)(F)F)C(O)C(C)O2)C1)C(=O)c1c(OC)cccc1C3=O (some centres undefined) | 2.51 µM (active)
C[C@H]1OC(OC2C(O)[C@@H](O)C(OC3C(O)[C@@H](O)C(O)O[C@@H]3CO)O[C@@H]2CO)[C@H](O)C(O)C1N[C@H]1C=C(CO)[C@@H](O)[C@H](O)C1O (some centres undefined) | inactive
CCN(CC)CC(=O)Nc1c(C)cc(C)cc1C | inactive
NC(=O)c1ncn(C2OC(CO)C(O)C2O)c1N (centres undefined) | inactive
C[C@H]1[C@@H](OC(=O)CCC(=O)O)OC2OC3(C)CC[C@H]4[C@H](C)CC[C@@H]1[C@@]24OO3 (some centres undefined) | inactive
OCCN1CC(O)C(O)C(O)C1CO (centres undefined) | inactive
CC(CCC(=O)O)C1CCC2C3C(=O)C[C@@H]4CC(=O)CC[C@@]4(C)C3CC(=O)[C@]12C (some centres undefined) | inactive
O=C(OC[C@@H]1O[C@@](O)(COC(=O)c2cccnc2)[C@H](OC(=O)c2cccnc2)[C@H]1OC(=O)c1cccnc1)c1cccnc1 | inactive
NC[C@@H]1O[C@H](OC2[C@@H](CO)O[C@@H](OC3[C@H](O)[C@H](N)C[C@H](N)[C@H]3OC3O[C@H](CO)[C@@H](O)[C@H](O)[C@@H]3N)[C@H]2O)C(N)[C@H](O)[C@@H]1O (some centres undefined) | inactive
CC[C@@H]1/C=C(\C)C[C@H](C)C[C@H](OC)[C@H]2O[C@@](O)(C(=O)C(=O)N3CCCC[C@H]3C(=O)O[C@H](/C(C)=C/[C@@H]3CC[C@H](Cl)[C@H](OC)C3)[C@H](C)[C@@H](O)CC1=O)[C@H](C)C[C@@H]2OC | inactive
CN1[C@@H]2CC[C@@H]1CC(OC(=O)[C@H](CO)c1ccccc1)C2 (some centres undefined) | inactive
CC[C@@]1(O)C[C@H](O[C@H]2C[C@@H](N(C)C)[C@@H](O[C@H]3C[C@@H](O)[C@@H](O[C@H]4CCC(=O)[C@@H](C)O4)[C@@H](C)O3)[C@@H](C)O2)c2c(cc3c(c2O)C(=O)c2c(O)cccc2C3=O)[C@H]1C(=O)OC | 0.199 µM (active)
CC1(C)OC[C@@H]2O[C@@]3(C(=O)O)OC(C)(C)O[C@@H]3[C@@H]2O1 | inactive
CCC(C(=O)O)C1OC(C(C)C(O)C(C)C(=O)C(CC)C2OC3(C=CC(O)C4(CCC(C)(C5CCC(O)(CC)C(C)O5)O4)O3)C(C)CC2C)C(C)CC1C (centres undefined) | 6.3 µM (active)
O=C1C(I)=CC(=C(c2cc(I)c(O)c(I)c2)c2ccccc2C(=O)O)C=C1I | inactive
NC(=O)NC(CCC(=O)O)C(=O)O (centres undefined) | inactive
COC1CC2CCC(C)[C@](O)(O2)C(=O)C(=O)N2CCCCC2C(=O)OC(C(C)CC2CCC(O)C(OC)C2)CC(=O)C(C)/C=C(/C)C(O)C(OC)C(=O)C(C)CC(C)C=CC=C/C=C\1C (some centres undefined) | inactive
CC(=O)OCC(=O)[C@@]1(O)CCC2C3C[C@H](C)C4=CC(=O)C=CC4(C)C3C(O)CC21C (some centres undefined) | inactive
CN[C@H](C)CCC=C(C)C | inactive
CC1(C)C2CC[C@]1(C)[C@@H](O)C2 | inactive
Nc1nc(F)nc2c1ncn2[C@@H]1O[C@H](CO)[C@@H](O)[C@H]1O | inactive
CC1OC(OC2CCC3(C)C(CCC4C3CC(O)C3(C)C(C5=CC(=O)OC5)CCC43O)C2)CC(O)C1OC1CC(O)C(OC2CC(O)C(OC3OC(CO)C(O)C(O)C3O)C(C)O2)C(C)O1 (centres undefined) | inactive
CC1OC(OCC2OC(Oc3c(-c4ccc(OCCO)c(OCCO)c4)oc4cc(OCCO)cc(O)c4c3=O)C(O)C(O)C2O)[C@@H](O)C(O)C1O (some centres undefined) | inactive
